Our source for the growth values is PubChem BioAssay (NCI).

The panel holds about 83,000 compounds, 20% with a hit somewhere; the sample as a whole holds those more often.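 Testing used 96-well plates and a 48-hour single-concentration exposure. Example: -40 means 40% of the starting cells died.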 A number with no mark means an inactive call. Calls of active or inactive are those of the source. How the source made its calls: active means growth percent below 10; inactive means the rest.

Some test systems named below: SK-MEL-2 melanoma; EKVX NSCLC; SN12C renal; UO-31 renal; TK-10 renal; ACHN renal; CAKI-1 renal; A498 renal; MOLT-4 leukemia; SR leukemia; OVCAR-8 ovarian; OVCAR-5 ovarian; OVCAR-4 ovarian; SK-OV-3 ovarian; IGROV1 ovarian; OVCAR-3 ovarian; HS 578T breast; NCI/ADR-RES ovarian; RPMI-8226 leukemia.
What all share (assay): NCI-60 one-dose screen, 48 h (100 = growth as untreated, 0 = no growth, -100 = all killed)
Conditions in all cases: 10 µM unless noted

In the case of `Cn1cc(-c2csc(-c3cccc(F)c3)n2)c2cccnc21`, the growth in the assay on SK-MEL-2 melanoma is -51.7% [100 µM] (active); in the assay with EKVX NSCLC it was 21.3% [100 µM]; in the assay on SN12C renal it was -65% [100 µM] (active); in the assay with UO-31 renal, -27.7% [100 µM] (active); with TK-10 renal, -52.7% [100 µM] (active); in the assay with ACHN renal it was -31.8% [100 µM] (active). Moreover, the growth was -57.2% [100 µM] (active) in the assay on CAKI-1 renal; -84.2% [100 µM] (active) with A498 renal; 4.1% [100 µM] (active) in the assay on MOLT-4 leukemia; 0.511% [100 µM] (active) with SR leukemia; 1.57% [100 µM] (active) in the assay with OVCAR-8 ovarian; -52.4% [100 µM] (active) in the assay on OVCAR-5 ovarian. The growth is -44.8% [100 µM] (active) in the assay on OVCAR-4 ovarian; -20.8% [100 µM] (active) in the assay with SK-OV-3 ovarian; -22.6% [100 µM] (active) in the assay with IGROV1 ovarian; -44.7% [100 µM] (active) in the assay on OVCAR-3 ovarian; 15.9% [100 µM] in the assay on HS 578T breast; -34.4% [100 µM] (active) with NCI/ADR-RES ovarian.

Consider `O=[N+]([O-])c1ccc(-c2cc(-c3ccc(Nc4nc(Nc5ccc(Cl)cc5)nc(Nc5ccc(Cl)cc5)n4)cc3)no2)cc1`, for which the growth with SK-MEL-2 melanoma is 72.4%; in the assay with EKVX NSCLC, 92.9%; in the assay with SN12C renal, 97.6%; with UO-31 renal it was 78.8%; with TK-10 renal, 105%; in the assay on ACHN renal, 94.5%. For the same compound, the growth with CAKI-1 renal was 115%; in the assay on A498 renal it was 88.2%; in the assay with MOLT-4 leukemia it was -19.7% (active); with SR leukemia, 14.5%; with RPMI-8226 leukemia, 34.7%; in the assay with OVCAR-8 ovarian, 99%. Further, the growth was 31.4% with OVCAR-4 ovarian; 107% in the assay with SK-OV-3 ovarian; 92% with IGROV1 ovarian; 241% in the assay on OVCAR-3 ovarian; 99.9% in the assay on HS 578T breast; 75.3% in the assay on NCI/ADR-RES ovarian.

As for `N=C1C(c2nc(-c3ccc(Br)cc3)cs2)=C(O)CN1Cc1cccnc1`, the growth was 111% in the assay with SK-MEL-2 melanoma; 71.7% in the assay on EKVX NSCLC; 69.7% in the assay on SN12C renal; -6.45% (active) in the assay on UO-31 renal; 60.1% in the assay with TK-10 renal; 61.5% in the assay with ACHN renal. Also, the growth is 57.1% in the assay on CAKI-1 renal; 86.8% in the assay on A498 renal; 68.5% with MOLT-4 leukemia; 55.1% in the assay on SR leukemia; 70.2% in the assay on RPMI-8226 leukemia; 16.3% with OVCAR-8 ovarian. For the same compound, the growth in the assay with OVCAR-5 ovarian was 77.1%; with OVCAR-4 ovarian, 37.2%; in the assay on SK-OV-3 ovarian, 40.4%; in the assay on OVCAR-3 ovarian, 101%; in the assay on HS 578T breast, 23%; in the assay on NCI/ADR-RES ovarian, 70.1%.

As for `COc1ccc2[nH]c(O)c(/C=c3/cc4c(c(-c5cc(OC)c(OC)c(OC)c5)n3)=Nc3ccccc3-4)c2c1`, the growth with SK-MEL-2 melanoma is 83%; with EKVX NSCLC, 81.3%; in the assay with SN12C renal, 80.6%; in the assay with UO-31 renal, 51.5%; in the assay with TK-10 renal, 98%; in the assay with ACHN renal, 72%. The growth in the assay on CAKI-1 renal was 71.6%; in the assay on A498 renal, 43.3%; with MOLT-4 leukemia it was 23.5%; in the assay with SR leukemia, 10.4%; in the assay on RPMI-8226 leukemia, 1.39% (active); in the assay on OVCAR-5 ovarian, 116%. In addition, the growth is 64.8% in the assay on OVCAR-4 ovarian; 113% with SK-OV-3 ovarian; 85.8% in the assay on IGROV1 ovarian; 74.5% in the assay with OVCAR-3 ovarian; 73.9% in the assay with HS 578T breast; 39.4% with NCI/ADR-RES ovarian.

With `COc1ccc(/C=c2\nc3n(-c4ccccc4)c4nc5c6c(sc5c(=N)n4n-3c2=O)CCCC6)cc1`, the growth in the assay on SK-MEL-2 melanoma was 99.4%; with EKVX NSCLC, 67%; with SN12C renal, 86.4%; in the assay with UO-31 renal it was 49.5%; in the assay with TK-10 renal, 124%; with ACHN renal, 75.1%. The growth with CAKI-1 renal was 72.9%; in the assay on A498 renal, 58.9%; in the assay on MOLT-4 leukemia it was 56.3%; in the assay with SR leukemia it was 61.5%; with RPMI-8226 leukemia, 80.1%; with OVCAR-8 ovarian, 89.3%. Besides, the growth in the assay on OVCAR-5 ovarian is 104%; with OVCAR-4 ovarian it was 82%; in the assay on IGROV1 ovarian, 61.4%; with OVCAR-3 ovarian, 88.2%; in the assay on HS 578T breast, 85.6%; in the assay with NCI/ADR-RES ovarian, 83.1%.

Regarding `COc1ccc(C2=Nc3c(N)ncnc3NC(c3ccc4c(c3)OCO4)C2)cc1` (stereo unspecified), the growth in the assay on SK-MEL-2 melanoma was 57.6%; in the assay on EKVX NSCLC, 82.1%; in the assay with SN12C renal, 102%; in the assay with UO-31 renal, 79.4%; with TK-10 renal it was 107%; in the assay on ACHN renal, 83.6%. Moreover, the growth with CAKI-1 renal is 90%; in the assay on A498 renal it was 97.5%; in the assay on MOLT-4 leukemia it was 105%; in the assay with SR leukemia it was 96.5%; in the assay with OVCAR-8 ovarian it was 103%; in the assay with OVCAR-5 ovarian, 72.9%. The growth in the assay with OVCAR-4 ovarian was 95%; in the assay with SK-OV-3 ovarian, 97.5%; with IGROV1 ovarian, 37%; in the assay with OVCAR-3 ovarian, 100%; with HS 578T breast it was 87.7%; in the assay with NCI/ADR-RES ovarian it was 75.7%.

`CC(=O)c1ccc(NCC(=O)Nc2ccccn2)cc1`: the growth with SK-MEL-2 melanoma was 105%; with EKVX NSCLC it was 101%; in the assay on SN12C renal, 106%; in the assay with UO-31 renal, 86.4%; in the assay on TK-10 renal it was 146%; in the assay on ACHN renal, 103%. For the same compound, the growth in the assay on CAKI-1 renal was 87.9%; in the assay on A498 renal, 104%; with MOLT-4 leukemia, 100%; in the assay on SR leukemia it was 108%; with RPMI-8226 leukemia, 113%; with OVCAR-5 ovarian it was 109%. Moreover, the growth in the assay with OVCAR-4 ovarian was 98.9%; in the assay with SK-OV-3 ovarian it was 97%; in the assay with IGROV1 ovarian it was 94.8%; in the assay with OVCAR-3 ovarian it was 117%; in the assay on HS 578T breast, 106%; with NCI/ADR-RES ovarian it was 105%.

With `O=c1c2c3c(sc2n2c(-c4cc(-c5ccccc5)nn4-c4ccccc4)nnc2n1Cc1ccccc1)CCCC3`, the growth in the assay with SK-MEL-2 melanoma was 102%; with EKVX NSCLC, 101%; in the assay with SN12C renal, 98%; with UO-31 renal, 36.7%; with TK-10 renal, 126%; in the assay on ACHN renal, 106%. Also, the growth in the assay with CAKI-1 renal was 20.9%; in the assay with A498 renal, 141%; in the assay on MOLT-4 leukemia it was 19.1%; with SR leukemia, 13.2%; in the assay on RPMI-8226 leukemia, 14.2%; with OVCAR-8 ovarian it was 49.5%. Moreover, the growth in the assay with OVCAR-5 ovarian was 113%; with OVCAR-4 ovarian, 83.2%; in the assay with SK-OV-3 ovarian, 133%; in the assay on OVCAR-3 ovarian, 101%; in the assay with HS 578T breast it was 356%; in the assay with NCI/ADR-RES ovarian, 80.4%.

For `c1ccc2c(c1)nc(CN1CCOCC1)n1cc(N3CCCC3)nc21`, the growth in the assay on SK-MEL-2 melanoma was 106%; with EKVX NSCLC it was 87.2%; in the assay with SN12C renal, 97.7%; in the assay with UO-31 renal it was 75.1%; with TK-10 renal, 114%; with ACHN renal, 104%. In addition, the growth is 99.5% with CAKI-1 renal; 98.7% with A498 renal; 99% in the assay with MOLT-4 leukemia; 87% with SR leukemia; 62.6% in the assay with RPMI-8226 leukemia; 94.5% in the assay on OVCAR-8 ovarian. Moreover, the growth with OVCAR-4 ovarian is 111%; in the assay on SK-OV-3 ovarian, 89.8%; in the assay on OVCAR-3 ovarian, 110%; with HS 578T breast it was 92.5%; with NCI/ADR-RES ovarian it was 99%.
